Compounds with a hit are over-represented: about 21% of the library has one in this group of screens.
IL-1B inflam inh: inflammasome signaling inhibition, IL-1 beta readout | activity change, % at 57.5 µM | AID 743279 | 360,000 compounds, 4.7% hits | THP-1 LPS/ATP IL-1B secretion, AlphaLISA, 16 h; hits give low values; in the data active = activity change below about -50%; inconclusive = mostly about -30% to -49%
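THP-1 cells pretreated 1 hr with compounds (up to 57.5 uM final), then stimulated with LPS (250 ng/mL final) plus ATP (1.25 mM final); secreted IL-1B measured by AlphaLISA after 16 hr, decreased signal indicating inhibition.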
ClpP mod: qHTS Assay for Activators of ClpP; ATP-dependent Clp protease proteolytic subunit (Bacillus subtilis (strain 168)), P80244; purified B. subtilis ClpP, FRET peptide cleavage, 20 min; Potency, µM (series often up to 57.5 µM); 340,000 compounds, 1.9% hits; active = well fitted falling curve with a large enough effect; inconclusive = small, poorly fitted or top-dose-only effect; inactive = no such curve, though single readings can be large or run the other way; note: the source files actives as falling curves though it sought activators and does not explain the sign; nearly all actives have a fitted effect of over 65% in size
Target sequence (P80244 whole entry, looked up): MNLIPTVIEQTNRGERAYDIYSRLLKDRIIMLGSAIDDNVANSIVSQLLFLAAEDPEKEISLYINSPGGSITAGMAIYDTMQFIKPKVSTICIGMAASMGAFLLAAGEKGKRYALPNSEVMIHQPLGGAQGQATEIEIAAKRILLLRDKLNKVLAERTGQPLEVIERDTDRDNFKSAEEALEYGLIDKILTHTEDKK
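FRET quenching reversal measured ClpP activation: 10 microg/mL B. subtilis ClpP at pH 8 with the FRET-FV decapeptide, read at 430 nm after 320 nm excitation. The 20-min minus 0-min signal was scaled between DMSO/no-enzyme wells and ADEP (5.8 microM final).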
DRD3 antagonist: D3 dopamine receptor (human) antagonism; P35462; D3R cells, DiscoveRx beta-arrestin luminescence, antagonist mode; hits give low values; max response, negative = inhibition, %; 360,000 compounds, 2.5% hits; AID 652054; in the data active = max response below about -50%; inconclusive = no clear call, values can overlap the other calls
Target sequence (P35462 whole entry, looked up): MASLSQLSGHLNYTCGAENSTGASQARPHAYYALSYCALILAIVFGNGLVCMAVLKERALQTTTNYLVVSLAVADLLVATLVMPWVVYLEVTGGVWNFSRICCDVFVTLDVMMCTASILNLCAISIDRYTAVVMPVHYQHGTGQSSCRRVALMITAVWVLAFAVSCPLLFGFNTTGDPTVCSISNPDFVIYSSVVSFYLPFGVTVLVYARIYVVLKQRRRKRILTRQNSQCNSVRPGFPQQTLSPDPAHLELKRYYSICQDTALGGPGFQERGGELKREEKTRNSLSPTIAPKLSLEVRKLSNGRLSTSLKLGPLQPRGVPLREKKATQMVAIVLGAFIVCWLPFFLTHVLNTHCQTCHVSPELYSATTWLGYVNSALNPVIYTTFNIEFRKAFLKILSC
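Cells expressing the human receptor were seeded at 1500 cells/well, incubated overnight at 37 degrees C in 5% CO2, then exposed to library compounds with dopamine controls for 90 minutes at 37 degrees C before luminescent detection.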
D3 ag: agonists of human D3 dopamine receptor; D3R DiscoveRx beta-arrestin cells, luminescence, 90 min; max activation, %; 410,000 compounds, 0.58% hits; AID 652048; in the data active = max activation above about 30%
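Cells at 1500/well, incubated overnight, then treated with pinned compounds (dopamine as control) for 90 min at 37 degrees C. DiscoveRx reagent added for 30 - 60 minutes at room temperature; luminescence read.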
TDP1 cell CPT: DT40-hTDP1 cell growth loss with CPT; AID 686979; chicken DT40 Tdp1-/-;hTDP1 cells + 20 nM CPT, ATP luminescence, 48 h; 420,000 compounds, 12% hits; Potency, µM (series often up to 46.2 µM), actives largely listed as inhibitors; note: nearly all actives have a fitted effect of over 55% in size
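Cell growth measured by CellTiter-Glo luminescence after a minimum 48 h, 37 C compound exposure with 20 nM CPT in Tdp1-knockout DT40 cells stably expressing hTDP1, seeded 400/well; qHTS titration format.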
TDP1 cell noCPT: qHTS for Inhibitors of human tyrosyl-DNA phosphodiesterase 1 (TDP1): qHTS in cells in absence of CPT; DT40 Tdp1-/- hTDP1 cells, no CPT, ATP luminescence, 48 h; Potency, µM (series often up to 46.2 µM), most hits filed as inhibitors; 420,000 compounds, 15% hits; note: nearly all actives have a fitted effect of over 55% in size
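Cells were dispensed at 400 per well, compounds added by pin tool, plates incubated ≥48 hr at 37 °C, then CellTiter-Glo added for 30 min at room temperature before luminescence reading. Line: DT40 Tdp1-/- complemented with hTDP1; camptothecin omitted.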
Hits are given with their value; . = inactive; ? = inconclusive; / = no result shown; [ ] = another dose, or the depositor's remark. Unless noted, calls come from the whole dose curve; as a rule, active = well fitted inhibition curve with a large enough effect; inconclusive = small, poorly fitted or top-dose-only effect; inactive = flat fitted curve, though single readings scatter.

SMILES	IL-1B inflam inh	ClpP mod	DRD3 antagonist	D3 ag	TDP1 cell CPT	TDP1 cell noCPT
CCCSc1nc2sc3c(c2c(=O)[nH]1)CCN(Cc1ccccc1)C3	.	.	.	.	?	21µM
CCc1c(C(=O)Nc2ccncc2)csc1C	.	.	.	.	?	21µM
Oc1ccc(-c2csc(-c3cccnc3)n2)cc1O	-78	/	.	.	18µM	23µM
O=C(NCC1CCCO1)c1ccc(COc2ccc(Br)cc2)cc1 (centres undefined)	?	.	.	.	29.1µM	23.1µM
O=C(COc1ccc(Br)cc1)NNC(=S)NCc1ccccc1	.	/	-67.6	.	?	?
Cc1ccc(-n2c(=O)c3c4c(sc3n(CC(=O)C(C)(C)C)c2=O)CCCCC4)cc1C	/	.	/	.	?	?
COc1ccccc1NC(=O)c1nnn(-c2ccc(F)cc2)c1C	/	.	/	.	.	.
O=C(C#Cc1ccccc1)c1ccco1	-101	.	-100	.	1.3µM	0.58µM
Cc1ccc(NC(=O)Nc2cn(C)c(=O)c3ccccc23)c(Cl)c1	/	.	/	.	?	?
CCc1ccc(NC(=O)c2sc3nc(C)c(Cl)c(C)c3c2N)cc1	/	?	/	.	/	/
CSc1ccc(CCNC(=O)CCc2c(C)nc3ncnn3c2C)cc1	/	.	/	.	.	.
S=C(c1ccc(-c2ccc(Cl)c(Cl)c2)o1)N1CCOCC1	?	.	.	.	?	?
O=C(CSc1cccc2cccnc12)OCC(=O)c1ccccc1	.	25.1µM	.	.	?	?
O=C(COC(=O)c1cnccn1)c1ccc([N+](=O)[O-])cc1	-54	/	.	.	23µM	?
O=C(C(O)c1ccc(Br)cc1)N1CCC(Nc2ccc3[nH]ncc3c2)CC1 (centres undefined)	.	.	-81.0	.	.	.
CC(C)Cn1cc(NC(=O)NCc2ccc(Cl)cc2)c2ccccc2c1=O	/	.	/	.	?	18µM
Cc1ccccc1NC(=O)c1ccc2nc(N3CCOCC3)sc2c1	.	.	.	.	18.4µM	14.6µM
COc1cc(C=CC(=O)c2cc(OC)c(OC)c(OC)c2)cc(OC)c1OC	.	.	.	.	5.8µM	5.8µM
COc1ccc(C(=O)Nc2nnc([C@@H]3C[C@H](O)[C@@H](CO)O3)s2)cc1	.	.	.	.	.	.
CCC(=O)Nc1cc(ON=C(C)C)cc([N+](=O)[O-])c1	.	.	.	.	.	.
COC(=O)[C@H](Cc1c[nH]c2ccccc12)NC(=O)NCc1ccccc1	.	/	.	.	.	.
Cc1ccc(NC(=O)CN2CCCC2)cc1Br	.	/	-64	.	.	.
CC(=O)Nc1ccc(S(=O)(=O)N(C)CC(=O)OC(C)C(=O)N(C)Cc2ccccc2)cc1 (centres undefined)	.	.	.	.	.	.
CCN(CC)CCOC(=O)c1ccc(NC(=O)c2cn(-c3ccccc3)nc2-c2cccs2)cc1	-53	/	.	.	?	21µM
Cc1ccccc1OCCC(=O)Nc1ccc(N2CCOCC2)cc1N1CCOCC1	.	.	.	.	.	.
SMILES	IL-1B inflam inh	ClpP mod	DRD3 antagonist	D3 ag	TDP1 cell CPT	TDP1 cell noCPT
CC(C)Cc1nc2cc(NS(=O)(=O)N(C)C)cc(C(=O)N3CC4(C)CC3CC(C)(C)C4)c2n1C (centres undefined)	/	/	/	/	.[9.04 µM]	?
COc1cc(NC(=O)CSc2nc3nc(C)c(Cc4ccccc4)c(C)n3n2)cc(OC)c1OC	/	.	/	.	21µM	21µM
CCOc1ccc(-n2c(-c3ccccc3)c[n+]3c2CCC3)cc1	-68	.	.	.	1µM	1µM
CCOc1ccc(-c2nc(CS(=O)(=O)CC(=O)NCc3ccc(F)cc3)c(C)o2)cc1	.	?	.	.	.	.
COc1cc2sc(-c3ccc(S(C)(=O)=O)cc3)c(C(=O)NCCCCO)c2cc1OC	.	.	.	.	.	.
COc1cc(NCc2ccc3nc(N)nc(N)c3c2C)cc(OC)c1OC	/	/	/	.	0.38µM	0.12µM
Cn1nnnc1SCC(=O)NNC(=O)c1ccc(F)cc1	.	.	-57	.	.	.
Cn1ccc2c(N3CCCC3)cc3c(c21)C1CCC3C1 (centres undefined)	.	.	.	.	21µM	15µM
COc1cccc(NC(=O)N2CCCc3ccccc32)c1	.	.	.	.	.	.
O=[N+]([O-])c1cc(NS(=O)(=O)c2ccc(Cl)nc2)ccc1Cl	.	?	.	.	?	16.4µM
O=C(CN1CCc2ccccc2C1)Nc1ccc(F)cc1	.	.	.	.	.	.
Cc1ccc2oc(C(=O)Nc3cc(C)on3)c(C)c2c1	.	.	.	.	.	5.8µM
COc1cccc(/C=C2\SC(=S)N(NS(=O)(=O)c3ccccc3)C2=O)c1OC	.	.	.	.	?	.
CCCCNS(=O)(=O)c1ccc2nc(SCC(=O)c3ccccc3OC)[nH]c2c1	?	.	.	.	10.3µM	?
COc1cccc(C(=O)Nc2nc(-c3nnn(-c4cccc(Cl)c4C)c3C)ns2)c1	/	.	/	.	?	?
O=C(CNCC1CCCCC1)Nc1ccccc1N1CCCCC1	.	.	.	.	?	?
CC(=O)c1cccc(CN2CCCC(CCC(=O)NCc3ccc(C)o3)C2)c1 (centres undefined)	.	/	.	.	?	?
COc1ccc(OC)c(NC(=O)COC(=O)c2ccc(S(=O)(=O)N3CCCCC3)cc2)c1	.	.	.	.	.	?
Cc1oc2ncnc(N3CCCCC3)c2c1C(=O)N1CCN(c2ccc(Cl)cc2)CC1	/	.	/	.	.	?
Cc1ccc(NC(=O)Nc2nnc(-c3ccncc3)s2)cc1C	.	.	.	.	21µM	13µM
CCN(CC)C(=O)c1cccc(-c2csc(C(O)c3ccco3)n2)c1 (centres undefined)	.	.	.	.	21µM	?
O=C(Nc1ccc2[nH]ncc2c1)C1CCC1	.	.	.	.	.	.
CN(C)C(=O)c1ccc(-c2cncnc2N2CCNCC2)cc1	/	/	/	/	.	.
CCOC(=O)N1CCc2c(sc(NCc3cc(OC)c(OC)cc3OC)c2C(=O)Nc2ccc(OCC)cc2)C1	/	.	/	.	?	?
O=C(COc1ccc2ccccc2c1Br)Nc1ccncc1	.	.	.	.	10µM	7.3µM
O=C(CN1CCN(c2ccccn2)CC1)Nc1ccc2ccccc2c1	.	.	.	.	.	.
Cc1nc2c(OCc3ccc(F)cc3)cccn2c1N(C)C(=O)CCC1CCCC1	.	.	?	.	?	23.1µM
Cc1cc(C(=O)N2CCCC(C(=O)c3cccc(C(F)(F)F)c3)C2)nc(C)n1 (centres undefined)	.	/	.	.	.	.
COc1ccccc1NC(=O)Nc1nc(CC(=O)Nc2ccc(OC)c(OC)c2)cs1	.	.	.	.	.	?

From PubChem
